# This is a sample that favours compounds with a hit; in the whole collection about 19% have one here.
# TDP1 cell CPT – DT40-hTDP1 cell growth loss with CPT; chicken DT40 Tdp1-/-;hTDP1 cells + 20 nM CPT, ATP luminescence, 48 h; Potency, µM (titrated, usually from 46.2 µM), inactives show top-dose activity change, negative = growth inhibition, hits mostly inhibitors; 420,000 compounds, 12% hits; AID 686979; also: potency is read from the fitted curve at half-maximal effect; nearly all actives have a fitted effect of over 55% in size
#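 Chicken DT40 Tdp1-/- cells complemented with human TDP1, 400 cells/well, exposed to compounds plus 20 nM camptothecin for at least 48 h at 37 C; viability read as ATP content by CellTiter-Glo luminescence.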
# TDP1 cell noCPT – qHTS for Inhibitors of human tyrosyl-DNA phosphodiesterase 1 (TDP1): qHTS in cells in absence of CPT | DT40 Tdp1-/- hTDP1 cells, no CPT, ATP luminescence, 48 h | Potency, µM (doses to about 46.2 µM), for inactives: at the top dose activity change, negative = growth inhibition, usual class: inhibitors | 420,000 compounds, 15% hits; also: potency is read from the fitted curve at half-maximal effect; nearly all actives have a fitted effect of over 55% in size
#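 Luminescent ATP content (CellTiter-Glo) served as the growth readout. Knockout chicken DT40 cells expressing human TDP1 were exposed to compounds without camptothecin for a minimum 48 hr at 37 °C.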
# IL1B secr inh – blocks inflammasome-driven IL-1 beta release. THP-1 LPS/ATP IL-1B secretion, AlphaLISA, 16 h; stronger effect = lower value. activity change, % at 57.5 µM. 360,000 compounds, 4.7% hits. AID 743279; in the data active = activity change below about -50%; inconclusive = mostly about -30% to -49%
#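 Secreted IL-1B measured by AlphaLISA bead assay after 16 h compound exposure of THP-1 cells; compounds (final up to 57.5 uM) added 1 h before LPS (250 ng/mL) and ATP (1.25 mM) stimulation; lower signal means less secretion.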
# Giardia kill – Giardia lamblia killing; Giardia lamblia trophozoite viability; activity change, % at 7.66 µM, hits read low; 340,000 compounds, 0.15% hits; AID 540267; in the data active = activity change below about -80%; inconclusive = between about -30% and that limit;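 also: parasites exposed to compound for two days anaerobically before the ATP read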
#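 Giardia lamblia trophozoites (100 cells/well) were incubated with compounds for 48 h at 37 deg C under anaerobic conditions. Viability was read as ATP content by one-step luminescence after 15-30 min at room temperature.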
# TDP1 inh – TDP1 (human) enzyme inhibition. Potency, µM (titrated, usually from 130 µM), inactives show at the highest dose activity change, negative = inhibition, most hits filed as inhibitors. 350,000 compounds, 0.28% hits. Q9NUW8. recombinant TDP1, AlphaScreen DNA substrate cleavage; also: potency is read from the fitted curve at half-maximal effect; nearly all actives have a fitted effect of over 40% in size
#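 E. coli-derived human Tdp1, 1 nM final. Cpd preinc 15 min RT; substrate 15 nM final, 5 min RT; AS bead mix 10 ug/ml final, 10 min RT. Signal loss = tyrosine-FITC cleavage. No-enzyme wells = max signal.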
# ELG1 DNA repair – inhibitors of ELG1-dependent DNA repair in HEK293T cells | HEK293T ELG1-luciferase reporter, luminescence, 16 h; DNA damage induced by 5-fluorouridine | Potency, µM (top dose mostly 46.1 µM), inactives show at the top dose activity change, negative = inhibition, usual class: inhibitors | 330,000 compounds, 2.3% hits | AID 504467; also: potency is read from the fitted curve at half-maximal effect; nearly all actives have a fitted effect of over 55% in size
#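 HEK293T cells expressing luciferase-tagged ELG1 (2,000/well) received 5-Fluorouridine plus compound or DMSO for 16 hr at 37 °C. Luciferase was read by ONE-Glo luminescence after 30 min at room temperature.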
# ELG1 FLuc counter – luciferase inhibition in cell-free luciferin readout for ELG1 hits; shares compounds with ELG1 DNA repair; cell-free firefly luciferase luminescence counter-screen, ViewLux; Potency, µM (doses to about 46.1 µM), without a hit: at the top dose activity change, negative = inhibition, usual class: inhibitors; 350 compounds, 3% hits; also: potency is read from the fitted curve at half-maximal effect
# ELG1-Luc inh – human ELG1 repair inhibition, luciferase-tagged ELG1 confirmation | shares compounds with ELG1 DNA repair | HEK293T ELG1-luciferase levels, luminescence; cells co-treated with 5-fluorouridine | Potency, µM (doses to about 46.1 µM), for the others: at the highest dose activity change, negative = inhibition, hits mostly inhibitors | 670 compounds, 68% hits; also: potency is read from the fitted curve at half-maximal effect; nearly all actives have a fitted effect of over 55% in size
# ELG1-Luc MMS – inhibits ELG1-dependent repair under MMS stimulation in HEK293T cells. shares compounds with ELG1 DNA repair. HEK293T luciferase-tagged ELG1 level, MMS stimulated. Potency, µM (top dose mostly 46.1 µM), for inactives: at the top dose activity change, negative = inhibition, hits mostly inhibitors. 670 compounds, 53% hits. AID 624249; also: potency is read from the fitted curve at half-maximal effect; nearly all actives have a fitted effect of over 60% in size
# ELG1 5-FU – confirmation of ELG1 repair inhibitors: viability with 5FU; shares compounds with ELG1 DNA repair; cell viability with 5-FU, ELG1-dependent repair; Potency, µM (series often up to 46.1 µM), without a hit: at the highest dose activity change, negative = viability loss, usual class: cytotoxic; 670 tested, under 10 active; AID 624250;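 also: ELG1-luc HEK293T cells cotreated with 5-fluorouridine at 10 µM final; potency is read from the fitted curve at half-maximal effect; viability measured 16 h after compound addition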
# ELG1 MMS viab – confirmation of ELG1 repair inhibitors: viability with MMS. AID 624251. 670 compounds, 33% hits. shares compounds with ELG1 DNA repair. Potency, µM (highest dose often 46.1 µM), for inactives: top-dose activity change, negative = viability loss, most hits filed as cytotoxic. Cell viability with MMS, ELG1-dependent DNA repair;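 also: ELG1-luc HEK293T cells co-treated with 10 µM MMS; potency is read from the fitted curve at half-maximal effect; viability read 16 h after compound addition; nearly all actives have a fitted effect of over 60% in size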
# ELG1 unstim viab – counter-screen for ELG1 repair inhibitors: unstimulated cell viability; shares compounds with ELG1 DNA repair; cell viability counter-screen, unstimulated, luminescence; Potency, µM (highest dose often 45.9 µM), for the others: at the top dose activity change, negative = loss of viability, most hits filed as cytotoxic; 900 compounds, 8% hits; AID 624252;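 also: potency is read from the fitted curve at half-maximal effect; compound exposure lasted 16 hours before reading; nearly all actives have a fitted effect of over 55% in size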
# FLuc biochem – counter-screen for ELG1 repair inhibitors: firefly luciferase inhibition; Potency, µM (titrated, usually from 57.5 µM), for inactives: at the highest dose activity, negative = inhibition, actives largely listed as inhibitors; 350 compounds, 10% hits; purified firefly luciferase, luminescence counter-screen; shares compounds with ELG1 DNA repair; also: potency is read from the fitted curve at half-maximal effect
# The depositor's hits bear a star; ? = inconclusive; . = no result given. Unless noted, calls follow the shape of the dose curve; as a rule, active = well fitted curve in the direction sought with a large enough effect; inconclusive = small, poorly fitted or top-dose-only effect, or another doubt; inactive = no such curve, though single readings can be large; an effect the other way counts as inactive or inconclusive. % is scaled to controls: 0 for no effect and ±100 for the full control effect.
SMILES,TDP1 cell CPT,TDP1 cell noCPT,IL1B secr inh,Giardia kill,TDP1 inh,ELG1 DNA repair,ELG1-Luc inh,ELG1-Luc MMS,ELG1 5-FU,ELG1 MMS viab,ELG1 unstim viab,others
CCOc1cc(C(=O)Nc2cccc(OCC(=O)N3CCOCC3)c2)cc(OCC)c1OCC,3.7%,-14.3%,64.6,17.0,3.2%,2.06µM*,8.88µM*,?,6.1%,-0.4%,-17.7%,
Fc1cccc(-n2ncc3c2ncn2nc(Cc4ccccc4)nc32)c1,2.8%,-26.0%,.,.,1.2%,.,.,.,.,.,.,
Cc1ccc(Cn2c(=O)n(Cc3ccccc3Cl)c(=O)c3cccnc32)cc1,-11.2%,?,.,.,0.0%,.,.,.,.,.,.,
Cc1ccc(Cn2ncc3c(N4CCN(CCc5ccccc5)CC4)ncnc32)cc1,?,?,1.9,-6.0,2.7%,3.66µM*,?,3.53µM*,-3.2%,3.97µM*,?,
O=C(CCCn1nnnc1CN1CCOCC1)N1CCC(c2ccc(F)cc2)C1 (stereo not given),-22.7%,?,?,9.8,5.8%,-20.1%,.,.,.,.,.,
CC(C)(C)c1ccc(C(=O)NCCC(=O)N2CCC3(CC2)NCCc2[nH]cnc23)cc1,-0.9%,12.1%,9.4,-4.0,3.2%,0.0%,.,.,.,.,.,
CN(C(=O)c1sc2nc(N3CCOCC3)c3c(c2c1N)CCCC3)c1ccccc1,?,23.1µM*,-1.1,5.8,1.3%,13µM*,15.8µM*,22.3µM*,?,2.4%,-16.6%,ELG1 FLuc counter=-3.0%;FLuc biochem=3.3%
Clc1ccccc1C1=Nn2c(nnc2-c2ccncc2)SC1,6.51µM*,10.3µM*,-85.6*,-2.2,7.3%,4.61µM*,3.15µM*,6.29µM*,12.6%,-0.7%,-7.1%,ELG1 FLuc counter=?;FLuc biochem=-5.8%
O=C(O)COc1ccccc1C=NNc1ccc([N+](=O)[O-])cc1S(=O)(=O)Nc1ccc(Cl)cc1,8.0%,-0.8%,7.3,6.1,-0.5%,5.1%,.,.,.,.,.,
Cc1c(NC(=O)C(C)OC(=O)CCOc2ccccc2)c(=O)n(-c2ccccc2)n1C (stereo not given),-4.8%,2.7%,6.8,13.2,.,-4.4%,.,.,.,.,.,
Cn1c2ccccc2c(=O)c2cc(NCCCN3CCOCC3)ccc21,?,?,?,-1.5,-0.6%,?,.,.,.,.,-4.0%,
O=C(O)c1ccccc1-c1c2cc(I)c(=O)c(I)c-2oc2c(I)c(O)c(I)cc12,?,?,-10.5,-4.7,22.0%,.,.,.,.,.,.,
O=[N+]([O-])c1ccc2ncnc(N3CCN(Cc4ccc5c(c4)OCO5)CC3)c2c1,13µM*,9.2µM*,26.9,13.0,9.2%,2.06µM*,4.99µM*,12.5µM*,-10.6%,25µM*,?,
Cc1cnc([N+](=O)[O-])n1CCOC(=O)NC(=O)c1ccc(F)cc1,14.6%,3.8%,33.8,?,2.5%,9.5%,.,.,.,.,.,
COc1ccc(CN2CCN(CC(=O)Nc3ccccc3C(=O)NC3CC3)CC2)cc1F,-18.1%,-27.3%,-23.9,16.2,0.4%,2.59µM*,7.05µM*,?,?,0.1%,1.5%,
CC1Cc2ccccc2N1C(=O)CCS(=O)(=O)c1cccs1 (stereo not given),-1.8%,-6.8%,-4.2,-0.8,0.0%,?,.,.,.,.,.,
Cc1ccc(-c2[nH]ncc2/C=N/n2c(COc3ccccc3)nc3ccccc3c2=O)cc1,?,?,-91.8*,-0.2,-1.4%,5.17µM*,3.15µM*,19.9µM*,?,28.1µM*,15.8µM*,ELG1 FLuc counter=-10.6%;FLuc biochem=?
COc1ccc(NC(=O)CSc2nc(-c3cccs3)cc(C(F)(F)F)c2C#N)cc1,-23.0%,-20.5%,.,.,.,.,.,.,.,.,.,
O=C(NCc1ccccc1CN1CCCC1)c1ccc(OCc2cscn2)cc1,-20.5%,9.9%,-7.2,-0.3,-0.2%,0.9%,.,.,.,.,.,
CCC(C)NS(=O)(=O)c1ccc(NC(=O)CNCc2cccs2)cc1 (stereo not given),?,?,25.3,18.1,.,.,.,.,.,.,.,
